Results from PubChem BioAssay AID1626 (SRMLSC, 2009).
The whole screen tested about 220,000 compounds, of which about 2,000 (0.91%) were called active. Another 2% or so got no clear call; they are omitted. These entries were drawn from the full list. Entries with a potency or affinity are not part of this list. A number with no mark means an inactive call. Cut-off read from the data, not from the text of the source: inconclusive = inhibition above about 80% without an active follow-up result; inactive = below that; test concentration not stated here.

Assay: M. tuberculosis H37Rv growth inhibitors, H37Rv strain (AID 1626);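 note: bacteria incubated seven days before Alamar blue readout; 0% = bacteria only wells and 100% = bacteria with antibiotic wells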
Conditions: stronger effect = higher value, concentration not given here

SMILES	inhibition [%]
Cc1c(Cl)ccc2c(C(N)=O)cc(-c3ccccn3)nc12	3.8
CC(C)n1nc(C(=O)Oc2ccc(Cl)cc2)c2ccccc2c1=O	9.19
Clc1ccc2c(c1)C(c1ccccc1Cl)=NCc1nnc(Br)n1-2	-0.77
CN1CCN(Cc2nnc3n2-c2ccc(Cl)cc2C(c2ccccc2)=NC3)CC1	-4.71
O=C(CN1C(=O)NC2(CCCCC2)C1=O)NC1CCCc2ccccc21 (stereo unspecified)	-2.8
CN(CC(=O)N1CCN(c2ccc(F)cc2)CC1)S(=O)(=O)c1ccc(F)cc1	-7.27
CC(=O)c1cccc(NC(=O)Cn2cc3c(n2)CCCC3)c1	-1.86
CC(=O)Nc1ccc(NC(=O)Cn2cc3c(n2)CCCC3)cc1	-8.53
CCOc1ccc(NC(=O)Nc2cccnc2)cc1	16.1
NC(=O)CSc1ncnc2c1oc1ccccc12	7.24
O=C(O)CSc1ncnc2c1oc1ccccc12	-5.38
COc1ccc(Cc2nnc(NC(=O)c3cccc([N+](=O)[O-])c3)s2)cc1	1.81
CCCCNC(=O)c1ccc(Cn2c(=S)[nH]c3c([nH]c4ccc(OC)cc43)c2=O)cc1	-1.23
N#Cc1ccc(COC(=O)c2ccc3c(=O)[nH]c(CN4CCOCC4)nc3c2)cc1	-4.45
O=c1[nH]c(CN2CCOCC2)nc2ccccc12	-6.66
O=C(c1ccc2c(c1)OCO2)C1CCCN(C(=O)c2cnn(Cc3ccccc3)c2)C1 (stereo unspecified)	5.07
CS(=O)(=O)N1CCN(c2ccccc2NC(=O)c2ccc(-c3ccc(Cl)cc3Cl)o2)CC1	-2.89
Cc1ccccc1NC(=O)c1ccc(-c2ccc(Cl)cc2Cl)o1	66.1
O=C(O)c1cc2c(s1)-c1ccccc1OC2	-9.86
Cc1c(NC(=O)c2cc3c(s2)-c2ccccc2OC3)cccc1[N+](=O)[O-]	1.27
Cc1cccc(-c2c3c(=O)n(C)c(=O)n(C)c3cn2CCO)c1	0.58
CCOC(=O)/C(C#N)=C1/C=C(C)NC(c2ccccc2O)=N1	-1.53
C=CCNC(=O)COC(=O)CCC(=O)c1cccs1	-6.43

SMILES	inhibition [%]
CCC1=C(OC(=O)N(CC)CC)N2C(=O)OC(=NCc3ccccc3)[C@]2(C)[C@H]2C1=CC[C@H]1C(=O)N(CC(=O)OC)C(=O)[C@H]12	6.67
COc1ccccc1-c1nc(C#N)c(N2CCN(c3ccccc3)CC2)o1	0.35
O=C(NCCN1CCN(c2cccc(Cl)c2)CC1)c1ccc(CSc2nc3ccncc3[nH]2)cc1	12.1
COc1ccc(Cl)cc1N(CC(=O)N/N=C/c1ccc(OC(C)C)cc1)S(=O)(=O)c1ccc(C)c([N+](=O)[O-])c1	2.6
CC1CCCC(NC(=O)COC(=O)Cc2ccccc2)C1C (stereo unspecified)	-10.6
CC1CCCC(NC(=O)COC(=O)COc2ccccc2Cl)C1C (stereo unspecified)	-6.56
NC(=O)NC(=O)COC(=O)c1sc2ccccc2c1Cl	-8.02
NC(=O)COC(=O)c1sc2ccccc2c1Cl	59.5
O=C(NCc1ccccc1F)Nc1ccc([N+](=O)[O-])cc1	-8.88
COC(=O)c1c(NC(=O)CC2SC(N)=NC2=O)sc2c1CCC(C)C2 (stereo unspecified)	10.2
COC(=O)c1c(NC(=O)CC2SC(N)=NC2=O)sc2c1CCCC2 (stereo unspecified)	0.3
Nc1nc(CN2CCN(c3ccccc3F)CC2)nc(Nc2ccc3c(c2)OCCO3)n1	12.1
CCCOc1ccc(-c2nnn(CC(=O)OCC)n2)cc1	79.1
CC(C)COc1ccc(-c2nnn(CC(=O)N3CCCC3)n2)cc1	2.29
COCCNC(=O)C(c1ccc(C)o1)N(C(=O)Cn1nnc2ccccc21)c1ccccc1 (stereo unspecified)	4.15
O=C(c1ccc2c(c1)[nH]c(=S)n1c3ccccc3nc21)N1CCN(c2ncccn2)CC1	-5.02
COc1ccc(N2CCN(C(=O)c3ccc4c(c3)[nH]c(=S)n3c5ccccc5nc43)CC2)cc1	-4.09
Cc1csc2nc(CNS(=O)(=O)c3ccc4c(c3)CCCC4)cn12	-3.26
Cc1cnc(C(=O)Nc2ccc(C(C)C)cc2)cn1	13.7
Cc1cnc(C(=O)Nc2ccc(F)cc2)cn1	-5.16
CCc1ccc(NC(=O)C2CC=CCC2C(=O)O)cc1 (stereo unspecified)	-2.56
CC(C)(C)c1ccc(Oc2ccc(NC(=O)C3CC=CCC3C(=O)O)cc2)cc1 (stereo unspecified)	3.77
O=S(=O)(NC1CCCCCCC1)c1cccs1	2.84

SMILES	inhibition [%]
CC/C=C\[C@H](O)[C@H](O)C1=C(C)C(=O)[C@]2(O1)C(=O)N[C@@](OC)(C(=O)c1ccccc1)C2O (stereo partly specified)	-6.03
CCOC(=O)C(/C(C)=N/NC(=O)C1CC1c1ccccc1)C(C)C (stereo unspecified)	2.71
CCCCc1nc2sc3c(=O)n(N)cnc3c2c2c1CCC2	-0.89
CCCCc1nc2sc3c(SCC(=O)NCc4ccco4)ncnc3c2c2c1CCC2	-4.26
COCCCNC(=O)c1c(NC(=O)C2COc3ccccc3O2)sc2c1CCCC2 (stereo unspecified)	-1.45
COc1ccc(OC)c(S(=O)(=O)N2Cc3ccccc3CC2C(=O)O)c1 (stereo unspecified)	-11.6
CC(=O)Nc1ccc(NC(=O)CCCCCN2C(=O)c3ccccc3C2=O)cc1	1.79
CCN1/C(=C2\SC(=S)N(Cc3ccccc3)C2=O)Sc2ccccc21	5.93
CCN1/C(=C\C=C2\C(=O)N(C)C(=S)N2C)Sc2ccccc21	16
CC(=O)Nc1ccc2c(c1)nc1n2CCN(C(C)c2ccccc2)C1 (stereo unspecified)	5.76
O=C(c1ccc(F)cc1)N1CCCCC(S(=O)(=O)c2ccccc2)C1=O (stereo unspecified)	6.14
N#CCSc1nc2ccccc2c(=O)n1CCCC(=O)NCC1CCCO1 (stereo unspecified)	-1.98
Cc1ccc(C(=O)OCC(=O)c2ccc[nH]2)s1	7.67
O=C(COC(=O)c1ccc[nH]c1=O)c1ccc(Cl)s1	-0.06
O=C1NC(O)(c2ccccc2)Oc2ccccc21 (stereo unspecified)	-6.9
Cc1[nH][nH]c(=O)c1C(c1ccc(-c2ccc(F)cc2)o1)c1c(C)[nH][nH]c1=O	4.51
Cc1[nH][nH]c(=O)c1C(c1ccc(-c2ccc(Cl)c(Cl)c2)o1)c1c(C)[nH][nH]c1=O	60.8
O=C(CN1CCC(N2CCCCC2)CC1)N1CCOCC1	5.06
CCOC(=O)N1CCN(C(c2ccc(C(C)C)cc2)c2sc3nc(C)nn3c2O)CC1 (stereo unspecified)	0.52
COc1ccc(Cl)cc1S(=O)(=O)NCc1cccnc1	-12
O=S(=O)(Nc1ccc(-c2nnc(SCc3ccc(Cl)cc3)o2)cc1)c1ccccc1	5.83
Cc1cccc(OCc2nnc(SCc3cc(=O)[nH]c4ccccc34)n2-c2ccccc2)c1	4.6
O=c1cc(CSc2nnc(COc3ccccc3)n2-c2ccccc2)c2ccccc2[nH]1	3.7

SMILES	inhibition [%]
COCCNC(=O)c1cc(-c2ccc(OC)c(OC)c2)on1	6.55
COc1ccc(-c2cc(C(=O)Nc3cc(OC)c(OC)c(OC)c3)no2)cc1OC	-1.57
CCOC(=O)c1ccc(NC(=O)CSc2nc3c(c(=O)n2CC)SC(C)C3)cc1 (stereo unspecified)	7.17
CCCSc1cc(NCCOC(=O)CCC)c([N+](=O)[O-])c2nonc12	56.8
CC(C)CCSc1cc(NCCO)c([N+](=O)[O-])c2nonc12	-2.23
CCCSc1cc(NCCOC(C)=O)c([N+](=O)[O-])c2nonc12	2.64
CC(=O)OCCNc1cc(SC(C)C)c2nonc2c1[N+](=O)[O-]	1.55
COC(=O)c1cc2ccsc2n1CC(=O)Nc1cc(C)cc(C)c1	-0.8
Cc1cc(NCCCN2CCOCC2)n2ncc(-c3ccc(Cl)cc3)c2n1	4.89
Cc1cc(NCCOCCO)n2ncc(-c3ccc(Cl)cc3)c2n1	8.65
CC(C)(C)c1cc(C(F)(F)F)n2ncc(-c3ccccc3)c2n1	3.89
CC(C)Nc1cc(C(C)(C)C)nc2c(-c3ccccc3)cnn12	-1.54
CCCc1cc(=O)oc2c(C)c(OCC(=O)c3ccc(N4CCCC4)cc3)ccc12	15.8
COCCNC(=O)c1onc(CSc2ccc(C(C)C)cc2)c1C(=O)O	-18.6
O=C1C2C3CCC(C3)C2C(=O)N1c1ccc(OS(=O)(=O)c2ccccc2)cc1 (stereo unspecified)	-1.92
CCOC(=O)c1nn(-c2ccc(Cl)cc2)c2nc(CC)c(C#N)c(=O)n12	1.58
Cc1cc(C)cc(OCC(=O)OC/C(O)=C(\C#N)c2nc3ccccc3[nH]2)c1	13
COCC(=O)OC/C(O)=C(\C#N)c1nc2ccccc2[nH]1	43.4
CC(C)C(=O)OC/C(O)=C(\C#N)c1nc2ccccc2[nH]1	-0.61
Cc1cc(Br)ccc1SCC(=O)OC/C(O)=C(\C#N)c1nc2ccccc2[nH]1	77.9
N#C/C(=C(/O)COC(=O)CSc1ccc(Cl)cc1)c1nc2ccccc2[nH]1	76.2
Cc1cccc(C)c1OCC(=O)OC/C(O)=C(\C#N)c1nc2ccccc2[nH]1	3.83
